According to PubChem BioAssay (NCATS):
Inconclusive results are not listed. Calls of active or inactive are those of the source. Unless noted, calls come from the whole dose curve; as a rule, active = well fitted curve in the direction sought with a large enough effect; inconclusive = small, poorly fitted or top-dose-only effect, or another doubt; inactive = no such curve, though single readings can be large; an effect the other way counts as inactive or inconclusive.

Assays:
[1] = test system: Es-2; experiment: Primary qHTS to identify gynecologic anti-cancer compounds using libraries of approved drugs and bioactive compounds (AID 1345084); settings: Gynecologic cancer cell panel viability, ATPlite luminescence, 48 h; series mostly up to 57.5 µM; note: nearly all actives have a fitted effect of over 55% in size; note: potency is the fitted concentration of half-maximal effect
In short: (§1)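 Cells, 1,000 per well, plated 16 h, then exposed 48 h at 37 C to compounds. Viability by ATPlite luminescence after 15 min at room temperature.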

[2] = test system: HeLa; experiment: as above; settings: Gynecologic cancer cell panel viability, ATPlite luminescence, 48 h; series mostly up to 57.5 µM
In short: as §1

[3] = test system: Hek293T; experiment: as above; settings: Gynecologic cancer cell panel viability, ATPlite luminescence, 48 h, control line for the selectivity index; series mostly up to 57.5 µM
In short: as §1

[4] = test system: JEG-3; experiment: as above; settings: Gynecologic cancer cell panel viability, ATPlite luminescence, 48 h; series mostly up to 57.5 µM
In short: as §1

[5] = test system: OV90; experiment: as above; settings: Gynecologic cancer cell panel viability, ATPlite luminescence, 48 h; series mostly up to 57.5 µM
In short: as §1

[6] = test system: PA-1; experiment: as above; settings: Gynecologic cancer cell panel viability, ATPlite luminescence, 48 h; series mostly up to 57.5 µM
In short: as §1

[7] = test system: SKOV3; experiment: as above; settings: Gynecologic cancer cell panel viability, ATPlite luminescence, 48 h; series mostly up to 57.5 µM
In short: as §1

[8] = test system: Tov-21-G; experiment: as above; settings: Gynecologic cancer cell panel viability, ATPlite luminescence, 48 h; series mostly up to 57.5 µM
In short: as §1

[9] = test system: Tov112D; experiment: as above; settings: Gynecologic cancer cell panel viability, ATPlite luminescence, 48 h; series mostly up to 57.5 µM
In short: as §1

[10] = Drug repurposing screens with cells derived from glioblastoma tumor samples (AID 1345199); settings: GBM patient neurospheres viability, ATP luminescence, 48 h; note: nearly all actives have a fitted effect of over 40% in size; note: potency is the fitted concentration of half-maximal effect; for activity, negative = cell killing: % is set by controls: 0 for no effect and ±100 for the full control effect
In short: (§2)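 Primary testing used CD133+ neurospheres from four GBM patients, seven concentrations, 48 h exposure and ATP-based viability; confirmation added three slower-growing patient lines.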

[11] = test system: astro; experiment: as above; settings: viability, ATP luminescence, 48 h; series mostly up to 45.9 µM
In short: as §2

[12] = biological target: Nuclear receptor subfamily 1 group I member 2 (Rattus norvegicus) (UniProt Q9R1A7); experiment: qHTS assay for small molecule activators of the rat pregnane X receptor (rPXR) signaling pathway (AID 651751; call rule not given here; note: 0% is about no effect); settings: rPXR reporter cells, luciferase (One-Glo), 24 h
[13] = qHTS assay for small molecule activators of the human pregnane X receptor (PXR) signaling pathway (AID 720659; call rule not given here; note: 0% is about no effect)
[14] = at 45.9 µM (top of the series), tumour line B
[15] = at 45.9 µM (top of the series), tumour line D
[16] = at 21.2 µM (top of the series), tumour line B
[17] = at 21.2 µM (top of the series), tumour line D
[18] = at 21.3 µM (top of the series), tumour line A
[19] = at 46 µM (top of the series), tumour line A

Sequence of Nuclear receptor subfamily 1 group I member 2 (Rattus norvegicus) (Q9R1A7 whole entry, looked up): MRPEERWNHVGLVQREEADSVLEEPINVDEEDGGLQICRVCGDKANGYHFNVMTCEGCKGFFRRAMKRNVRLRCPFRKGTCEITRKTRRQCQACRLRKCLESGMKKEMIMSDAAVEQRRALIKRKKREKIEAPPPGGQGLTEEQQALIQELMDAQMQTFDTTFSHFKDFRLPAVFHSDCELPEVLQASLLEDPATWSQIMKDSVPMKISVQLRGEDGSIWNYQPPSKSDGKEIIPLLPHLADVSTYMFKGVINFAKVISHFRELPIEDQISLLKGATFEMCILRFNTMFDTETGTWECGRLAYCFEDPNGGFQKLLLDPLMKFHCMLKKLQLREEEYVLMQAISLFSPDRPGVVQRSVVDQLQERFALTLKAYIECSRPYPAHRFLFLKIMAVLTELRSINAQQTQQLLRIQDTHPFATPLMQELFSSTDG

O=C(N/N=C/c1ccc([N+](=O)[O-])o1)c1cc([N+](=O)[O-])cc([N+](=O)[O-])c1O
inactive: Potency [1] | Potency [2] | outcome [3] | outcome [4] | Potency [5] | Potency [6] | outcome [7] | Potency [8] | Potency [9] | activity, negative = cell killing [10, 14] -13.9% | activity, negative = cell killing [10, 15] -24.1%

C#CC(O)(C=CCl)CC (stereo not drawn)
inactive: Potency [1] | Potency [2] | outcome [3] | outcome [4] | Potency [5] | Potency [6] | outcome [7] | Potency [8] | Potency [9]

O=C1OC(CCN2CCCCC2)OC1(c1ccccc1)c1ccccc1 (stereo not drawn)
inactive: Potency [1] | Potency [2] | outcome [3] | outcome [4] | Potency [5] | Potency [6] | outcome [7] | Potency [8] | Potency [9]

CCOP(=S)(OCC)Oc1ccc2c(C)c(Cl)c(=O)oc2c1
inactive: Potency [1] | Potency [2] | outcome [3] | outcome [4] | Potency [5] | Potency [6] | outcome [7] | Potency [8] | Potency [9] | activity, negative = cell killing [10, 14] -3.04% | activity, negative = cell killing [10, 15] 6.08%

CC(C)(N)Cc1ccccc1Cl
inactive: Potency [1] | Potency [2] | outcome [3] | outcome [4] | Potency [5] | Potency [6] | outcome [7] | Potency [8] | Potency [9]

ClCCN1CCCC1
inactive: Potency [1] | Potency [2] | outcome [3] | outcome [4] | Potency [5] | Potency [6] | outcome [7] | Potency [8] | Potency [9]

C[C@]12CC[C@H]3[C@@H](CCC4=CC(=O)CC[C@@H]43)[C@@H]1CC[C@@H]2OC(=O)CCc1ccco1
active: Potency [2] 3.16 µM | Potency [6] 25.1 µM
inactive: Potency [1] | outcome [3] | outcome [4] | Potency [5] | outcome [7] | Potency [8] | Potency [9]

CCCOC(=O)c1cncn1C(C)c1ccccc1 (stereo not drawn)
inactive: Potency [1] | Potency [2] | outcome [3] | outcome [4] | Potency [5] | Potency [6] | outcome [7] | Potency [8] | Potency [9]

CCc1cc2c(s1)-n1c(C)nnc1CN=C2c1ccccc1Cl
inactive: Potency [1] | Potency [2] | outcome [3] | outcome [4] | Potency [5] | Potency [6] | outcome [7] | Potency [8] | Potency [9] | activity, negative = cell killing [10, 14] -22.1% | activity, negative = cell killing [10, 15] -8.05%

CC[N+]1(CC)CCC(OC(=O)C(O)(c2ccccc2)c2ccccc2)C1 (stereo not drawn)
inactive: Potency [1] | Potency [2] | outcome [3] | outcome [4] | Potency [5] | Potency [6] | outcome [7] | Potency [8] | Potency [9]

O=c1[nH]c2ccccc2n1C1CCNCC1
inactive: Potency [1] | Potency [2] | outcome [3] | outcome [4] | Potency [5] | Potency [6] | outcome [7] | Potency [8] | Potency [9]

C[C@]12Cc3cn[nH]c3C[C@@H]1CC[C@@H]1[C@@H]2CC[C@@]2(C)[C@H]1CC[C@]2(C)O
inactive: Potency [1] | Potency [2] | outcome [3] | outcome [4] | Potency [5] | Potency [6] | outcome [7] | Potency [8] | Potency [9]

Clc1ccccc1N1CCNCC1
inactive: Potency [1] | Potency [2] | outcome [3] | outcome [4] | Potency [5] | Potency [6] | outcome [7] | Potency [8] | Potency [9]

C[N+]1(CCF)[C@@H]2CC[C@H]1CC(OC(=O)C(O)(c1ccccc1)c1ccccc1)C2 (stereo partly drawn)
inactive: Potency [1] | Potency [2] | outcome [3] | outcome [4] | Potency [5] | Potency [6] | outcome [7] | Potency [8] | Potency [9] | activity, negative = cell killing [10, 14] -12.6% | activity, negative = cell killing [10, 15] -18.1%
active: Potency ([10]; tumour line A) 11.2 µM

CNC(C)(C)Cc1ccccc1
inactive: Potency [1] | Potency [2] | outcome [3] | outcome [4] | Potency [5] | Potency [6] | outcome [7] | Potency [8] | Potency [9] | activity, negative = cell killing [10, 16] -7.53% | activity, negative = cell killing [10, 17] -8.31% | activity, negative = cell killing [10, 18] -29.6%

CN1CC[C@]23c4c5ccc(O)c4O[C@H]2[C@@H](O)CC[C@H]3[C@H]1C5
inactive: Potency [1] | Potency [2] | outcome [3] | outcome [4] | Potency [5] | Potency [6] | outcome [7] | Potency [8] | Potency [9] | activity, negative = cell killing ([10]; at 91.6 µM (top of the series), tumour line A) -29.5% | activity, negative = cell killing ([10]; at 91.6 µM (top of the series), tumour line B) -3.58% | activity, negative = cell killing ([10]; at 91.6 µM (top of the series), tumour line D) -23.6%

CCC1(CC)C(=O)C=CNC1=O
inactive: Potency [1] | Potency [2] | outcome [3] | outcome [4] | Potency [5] | Potency [6] | outcome [7] | Potency [8] | Potency [9] | activity, negative = cell killing [10, 14] -5.96% | activity, negative = cell killing [10, 15] -8.64% | activity, negative = cell killing [10, 19] -23.7% | Potency [11]

[N-]=[N+]=CC(=O)OC[C@H](N)C(=O)O
inactive: Potency [1] | Potency [2] | outcome [3] | outcome [4] | Potency [5] | Potency [6] | outcome [7] | Potency [8] | Potency [9] | activity, negative = cell killing [10, 14] -23.8% | activity, negative = cell killing [10, 15] -9.43% | activity, negative = cell killing [10, 19] -24.5% | max response [12] -5.51% | outcome [13]

O=c1oc2ccccc2c(O)c1Cc1c(O)c2ccccc2oc1=O
inactive: Potency [1] | Potency [2] | outcome [3] | outcome [4] | Potency [5] | Potency [6] | outcome [7] | Potency [8] | Potency [9] | activity, negative = cell killing [10, 16] -21.7% | activity, negative = cell killing [10, 17] -20.9% | activity, negative = cell killing [10, 18] -20.4%

Nc1ccccc1
inactive: Potency [1] | Potency [2] | outcome [3] | outcome [4] | Potency [5] | Potency [6] | outcome [7] | Potency [8] | Potency [9] | activity, negative = cell killing [10, 14] -4.34% | activity, negative = cell killing [10, 15] -2.5% | activity, negative = cell killing [10, 19] -28.7% | Potency [11] | max response [12] -4.01% | outcome [13]
